What all share (set-up): scale not given: direction of the effect not stated beside the values
For assay [1], the target named is Protein translocase subunit SecA (Escherichia coli (strain K12)) (UniProt P10408). Description: Assay to Identify E. coli SecA ATPase Inhibitors. The assay is classed as functional. The conditions noted are these: 30 µM.
The target in assay [2] is T1, Ubiquitin-activating enzyme e1, putative (Leishmania donovani (strain BPK282A1)) (UniProt E9BSI1).
T1 sequence (whole entry): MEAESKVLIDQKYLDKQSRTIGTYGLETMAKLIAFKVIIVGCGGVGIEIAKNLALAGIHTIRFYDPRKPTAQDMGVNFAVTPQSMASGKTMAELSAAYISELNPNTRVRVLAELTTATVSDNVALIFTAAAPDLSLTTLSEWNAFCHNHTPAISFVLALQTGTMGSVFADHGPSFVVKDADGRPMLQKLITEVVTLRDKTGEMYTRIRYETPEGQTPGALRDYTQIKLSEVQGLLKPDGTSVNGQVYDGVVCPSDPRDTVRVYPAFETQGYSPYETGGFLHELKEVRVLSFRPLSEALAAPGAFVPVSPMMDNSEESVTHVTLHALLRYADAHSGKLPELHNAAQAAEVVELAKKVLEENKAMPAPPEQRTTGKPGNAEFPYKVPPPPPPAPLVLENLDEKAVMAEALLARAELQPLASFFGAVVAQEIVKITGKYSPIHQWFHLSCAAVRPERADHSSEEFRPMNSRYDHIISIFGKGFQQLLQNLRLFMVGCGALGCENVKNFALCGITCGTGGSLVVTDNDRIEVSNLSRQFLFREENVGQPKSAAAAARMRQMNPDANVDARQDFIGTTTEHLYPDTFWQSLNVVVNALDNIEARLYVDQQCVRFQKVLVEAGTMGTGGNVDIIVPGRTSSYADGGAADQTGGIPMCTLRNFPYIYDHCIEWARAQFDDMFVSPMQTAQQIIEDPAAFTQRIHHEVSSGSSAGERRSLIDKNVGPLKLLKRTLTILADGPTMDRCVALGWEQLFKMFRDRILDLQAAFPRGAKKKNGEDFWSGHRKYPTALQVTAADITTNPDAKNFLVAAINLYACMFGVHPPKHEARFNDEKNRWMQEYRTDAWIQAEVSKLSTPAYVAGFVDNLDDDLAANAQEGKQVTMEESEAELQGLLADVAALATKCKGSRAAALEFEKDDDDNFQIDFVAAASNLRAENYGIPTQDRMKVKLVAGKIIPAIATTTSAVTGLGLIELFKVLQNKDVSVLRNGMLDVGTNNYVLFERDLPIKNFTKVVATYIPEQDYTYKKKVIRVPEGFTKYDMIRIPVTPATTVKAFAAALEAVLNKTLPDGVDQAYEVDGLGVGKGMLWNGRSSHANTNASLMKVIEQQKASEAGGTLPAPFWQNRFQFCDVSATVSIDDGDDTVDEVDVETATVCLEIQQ
Description: Leishmania donovani Ubiquitin Activating Enzyme (LdE1). The assay is classed as functional. The note with it: 30 µM.

For assay [3], the target named is AMP-activated protein kinase, AMPK (Homo sapiens) (UniProt P54646+O43741+P54619+Q9UGJ0+Q9Y478+Q13131+Q9UGI9). Description: AMP-dependent Kinase enzyme assay. An in vitro enzyme assay that detects ADP turnover that is directly proportional to AMPK activity. This uses naive AMPK that is activated during the assay with MK-8722. In kind it is functional. The conditions noted are these: 30 µM.

Assay [4] addresses Sialic acid-binding Ig-like lectin 9 (Homo sapiens) (UniProt Q9Y336). Description: Hs-Siglec9 ALPHAscreen SOP 20170721. The conditions noted are these: 10 µM. On the technique in general: In Alpha technology, singlet oxygen from a donor bead excites a nearby acceptor bead.
Assay [5] has as its system Trypanosoma cruzi. Description: Trypanosoma cruzi phosphomannomutase and mannose-1-phosphate guanylyltransferase assay. In kind it is functional. The conditions noted are these: 10 µM.
Assay [6] deals with T2, Arginase-2, mitochondrial (Homo sapiens) (UniProt P78540).
T2 sequence (whole entry): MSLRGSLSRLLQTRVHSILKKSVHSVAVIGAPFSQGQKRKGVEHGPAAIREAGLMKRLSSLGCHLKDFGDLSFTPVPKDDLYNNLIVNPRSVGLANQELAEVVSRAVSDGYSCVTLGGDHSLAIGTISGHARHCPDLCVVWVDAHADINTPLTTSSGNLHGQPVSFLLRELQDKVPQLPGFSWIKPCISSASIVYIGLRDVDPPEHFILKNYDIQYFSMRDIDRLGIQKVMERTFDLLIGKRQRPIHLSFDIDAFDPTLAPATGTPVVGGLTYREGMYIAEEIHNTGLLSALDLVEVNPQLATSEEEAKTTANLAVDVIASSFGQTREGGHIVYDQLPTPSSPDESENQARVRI
Description: in vitro enzyme assay to detect the production of urea directly proportional to the activity of Arginase II. Also: in the data most compounds retested in dose-response had high values. In kind it is functional. The conditions noted are these: 33.3 µM.

In assay [7] the target is T3, Proteasome subunit beta (Trypanosoma cruzi) (UniProt O96673).
T3 sequence (whole entry): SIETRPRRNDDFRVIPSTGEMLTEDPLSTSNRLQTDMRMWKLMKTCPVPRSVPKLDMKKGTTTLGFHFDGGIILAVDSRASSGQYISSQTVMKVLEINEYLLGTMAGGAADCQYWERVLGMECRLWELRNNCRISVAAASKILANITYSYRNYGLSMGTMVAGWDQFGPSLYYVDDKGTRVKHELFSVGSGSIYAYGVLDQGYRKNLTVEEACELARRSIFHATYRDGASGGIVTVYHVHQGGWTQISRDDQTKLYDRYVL
Description: Trypanosoma cruzi proteasome chymotrypsin-like activity (TcProtChymo) assay. Also: in the data most compounds retested in dose-response had high values. The assay is classed as functional. The conditions noted are these: 9.37 µM.

The species entered for assay [8] is Homo sapiens. Description: To identify inhibition of the IFN signalling (Jak-Stat) pathway via expression of an eGFP reporter gene under the control of an IFN-stimulated response element (ISRE) containing MxA promoter. The conditions noted are these: 30 µM. In kind it is functional. (In general: A reporter such as luciferase makes a cellular process visible.)

Assay [9] addresses T4, Tyrosyl-tRNA synthetase, putative (Trypanosoma cruzi (strain CL Brener)) (UniProt Q4DSP6).
T4 sequence (whole entry): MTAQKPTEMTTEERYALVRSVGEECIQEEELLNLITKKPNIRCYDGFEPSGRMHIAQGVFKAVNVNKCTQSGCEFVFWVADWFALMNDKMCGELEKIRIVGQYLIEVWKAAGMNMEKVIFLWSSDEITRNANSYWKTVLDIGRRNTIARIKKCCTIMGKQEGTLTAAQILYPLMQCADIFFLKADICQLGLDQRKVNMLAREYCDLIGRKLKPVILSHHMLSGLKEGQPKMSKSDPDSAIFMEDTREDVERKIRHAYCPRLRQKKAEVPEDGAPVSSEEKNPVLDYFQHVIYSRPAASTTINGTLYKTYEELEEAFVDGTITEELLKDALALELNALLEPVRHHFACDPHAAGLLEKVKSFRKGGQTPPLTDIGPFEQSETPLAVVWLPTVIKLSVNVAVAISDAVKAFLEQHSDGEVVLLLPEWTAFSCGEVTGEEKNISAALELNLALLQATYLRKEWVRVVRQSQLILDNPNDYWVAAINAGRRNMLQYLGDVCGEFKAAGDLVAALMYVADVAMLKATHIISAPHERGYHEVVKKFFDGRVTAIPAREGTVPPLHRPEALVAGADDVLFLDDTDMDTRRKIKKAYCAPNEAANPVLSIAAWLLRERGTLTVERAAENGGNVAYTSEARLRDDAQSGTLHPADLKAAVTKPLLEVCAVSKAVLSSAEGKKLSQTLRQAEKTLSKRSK
Description: Trypanosoma cruzi tyrosyl tRNA synthetase (TcYRS) _High Tyrosine SOP. Also: in the data most compounds retested in dose-response had high values. In kind it is functional. The conditions noted are these: 30 µM.

Assay [10] deals with T4, Tyrosyl-tRNA synthetase, putative (Trypanosoma cruzi (strain CL Brener)). Description: Trypanosoma cruzi tyrosyl tRNA synthetase (TcYRS) SOP. The assay is classed as functional. The note with it: 30 µM.
Assay [11] has as its target Chromo domain-containing protein 1 (Saccharomyces cerevisiae (strain ATCC 204508 / S288c) (Baker's yeast)) (UniProt P32657). Description: ScCHD-1 Enzyme Inhibition Assay. Also: in the data most compounds retested in dose-response had high values. The note with it: 30 µM. In kind it is functional.

The structures appear in SMILES notation. For some of these results: Results with a measured potency or affinity are listed apart.

The results in this text go back to ChEMBL document CHEMBL3988442, “University of Dundee, Small-Polar-MMV Screening Library” (2021).

Chain of Sialic acid-binding Ig-like lectin 9 (Homo sapiens) (Q9Y336 whole entry): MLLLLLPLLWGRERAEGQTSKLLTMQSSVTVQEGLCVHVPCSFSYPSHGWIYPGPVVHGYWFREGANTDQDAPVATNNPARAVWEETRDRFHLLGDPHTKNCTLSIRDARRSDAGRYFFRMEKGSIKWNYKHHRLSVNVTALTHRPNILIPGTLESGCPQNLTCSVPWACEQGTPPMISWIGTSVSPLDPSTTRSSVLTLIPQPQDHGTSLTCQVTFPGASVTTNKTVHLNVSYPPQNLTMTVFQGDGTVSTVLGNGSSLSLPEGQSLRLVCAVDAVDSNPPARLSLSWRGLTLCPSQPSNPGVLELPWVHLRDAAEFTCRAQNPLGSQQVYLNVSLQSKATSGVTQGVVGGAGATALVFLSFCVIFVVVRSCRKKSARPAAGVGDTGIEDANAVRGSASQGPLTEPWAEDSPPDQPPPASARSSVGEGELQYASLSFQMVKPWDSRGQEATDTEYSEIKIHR
Chain of Protein translocase subunit SecA (Escherichia coli (strain K12)) (P10408 whole entry): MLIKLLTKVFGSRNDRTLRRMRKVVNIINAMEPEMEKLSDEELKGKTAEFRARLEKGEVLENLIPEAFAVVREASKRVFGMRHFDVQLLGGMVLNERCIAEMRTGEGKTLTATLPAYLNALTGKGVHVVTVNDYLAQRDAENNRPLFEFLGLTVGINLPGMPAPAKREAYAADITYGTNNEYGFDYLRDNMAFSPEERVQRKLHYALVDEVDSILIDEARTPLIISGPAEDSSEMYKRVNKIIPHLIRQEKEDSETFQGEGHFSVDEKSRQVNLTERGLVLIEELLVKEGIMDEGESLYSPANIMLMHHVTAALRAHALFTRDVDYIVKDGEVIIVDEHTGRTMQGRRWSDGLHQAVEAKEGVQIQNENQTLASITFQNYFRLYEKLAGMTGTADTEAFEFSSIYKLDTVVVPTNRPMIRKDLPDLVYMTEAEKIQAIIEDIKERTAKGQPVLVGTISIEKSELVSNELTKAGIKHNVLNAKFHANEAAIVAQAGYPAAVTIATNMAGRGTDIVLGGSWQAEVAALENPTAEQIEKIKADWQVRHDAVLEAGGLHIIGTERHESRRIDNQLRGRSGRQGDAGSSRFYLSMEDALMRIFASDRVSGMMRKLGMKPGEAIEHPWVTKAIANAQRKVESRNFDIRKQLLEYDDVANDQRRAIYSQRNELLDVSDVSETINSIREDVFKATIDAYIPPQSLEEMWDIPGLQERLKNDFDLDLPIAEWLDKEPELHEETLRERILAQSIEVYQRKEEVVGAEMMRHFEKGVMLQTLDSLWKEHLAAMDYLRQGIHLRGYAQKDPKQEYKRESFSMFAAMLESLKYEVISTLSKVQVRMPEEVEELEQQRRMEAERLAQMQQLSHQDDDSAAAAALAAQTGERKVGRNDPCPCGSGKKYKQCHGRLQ
Chain of Chromo domain-containing protein 1 (Saccharomyces cerevisiae (strain ATCC 204508 / S288c) (Baker's yeast)) (P32657 whole entry, the tested form may be a part): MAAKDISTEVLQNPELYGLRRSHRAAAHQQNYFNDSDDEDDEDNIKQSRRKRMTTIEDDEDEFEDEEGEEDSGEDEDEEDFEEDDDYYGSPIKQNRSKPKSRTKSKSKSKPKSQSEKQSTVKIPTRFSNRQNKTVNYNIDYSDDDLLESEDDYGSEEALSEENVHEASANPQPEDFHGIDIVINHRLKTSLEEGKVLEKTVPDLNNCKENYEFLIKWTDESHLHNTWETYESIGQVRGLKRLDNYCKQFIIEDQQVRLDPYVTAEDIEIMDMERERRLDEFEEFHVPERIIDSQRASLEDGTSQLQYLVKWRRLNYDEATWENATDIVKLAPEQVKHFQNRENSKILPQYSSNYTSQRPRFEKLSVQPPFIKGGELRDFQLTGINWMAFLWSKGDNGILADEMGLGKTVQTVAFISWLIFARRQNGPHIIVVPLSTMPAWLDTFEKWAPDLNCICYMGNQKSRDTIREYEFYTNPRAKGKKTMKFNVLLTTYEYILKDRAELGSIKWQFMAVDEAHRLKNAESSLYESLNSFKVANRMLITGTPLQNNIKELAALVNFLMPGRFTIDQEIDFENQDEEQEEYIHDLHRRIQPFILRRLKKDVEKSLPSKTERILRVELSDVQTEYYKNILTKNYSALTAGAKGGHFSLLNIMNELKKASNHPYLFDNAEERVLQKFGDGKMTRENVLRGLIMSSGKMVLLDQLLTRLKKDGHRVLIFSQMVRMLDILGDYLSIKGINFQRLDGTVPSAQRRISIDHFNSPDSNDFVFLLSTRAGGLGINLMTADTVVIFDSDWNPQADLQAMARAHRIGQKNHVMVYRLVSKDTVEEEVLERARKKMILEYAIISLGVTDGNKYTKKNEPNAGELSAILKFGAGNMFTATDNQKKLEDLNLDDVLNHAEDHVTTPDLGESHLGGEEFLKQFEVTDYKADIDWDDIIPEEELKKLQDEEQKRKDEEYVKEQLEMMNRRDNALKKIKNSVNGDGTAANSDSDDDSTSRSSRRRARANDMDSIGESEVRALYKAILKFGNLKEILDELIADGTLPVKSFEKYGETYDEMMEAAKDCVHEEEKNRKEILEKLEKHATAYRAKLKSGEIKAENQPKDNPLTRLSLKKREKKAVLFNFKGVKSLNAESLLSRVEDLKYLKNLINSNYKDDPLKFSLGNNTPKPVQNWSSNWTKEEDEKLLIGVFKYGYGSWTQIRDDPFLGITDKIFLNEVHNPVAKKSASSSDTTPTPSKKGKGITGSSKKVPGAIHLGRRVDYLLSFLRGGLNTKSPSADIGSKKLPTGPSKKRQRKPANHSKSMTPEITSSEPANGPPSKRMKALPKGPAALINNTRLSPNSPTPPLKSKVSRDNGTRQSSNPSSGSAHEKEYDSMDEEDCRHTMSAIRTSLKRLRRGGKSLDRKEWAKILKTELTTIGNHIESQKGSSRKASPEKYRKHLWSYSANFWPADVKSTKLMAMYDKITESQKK

Regarding `Cc1noc(C)c1CCC(=O)N1CCCN(Cc2cscn2)CC1`, the Percent Effect in assay [1] is -1.71%; in assay [2], 13.2%; in assay [3], -5.71%; in [4], -4.5%; in assay [5], -3.76%; in [6], 6.9%. Besides, the Percent Effect in assay [7] is 21.1%; in assay [8], 23%; in [9], 8.33%; in [10], 17.1%; in [11], -10.5%.

As to `Cc1ccc(CN2CCCC3(CCN(S(=O)(=O)N(C)C)C3)C2)o1` (stereo not drawn), the Percent Effect is -4.24% in assay [1]; 10.7% in assay [2]; 11.3% in [3]; 7.3% in assay [4]; -2.17% in assay [5]; 3.03% in assay [6]. In addition, the Percent Effect was 13.7% in [7]; 9.85% in assay [8]; 7.45% in [9]; 19.2% in assay [10]; -3.25% in [11].

In the case of `COc1ccc(C(O)CNC(=O)NCc2csc(C)n2)cc1` (stereo not drawn), the Percent Effect was -3.31% in [1]; 18.9% in assay [2]; 1.28% in [3]; 1.81% in [4]; 6.41% in assay [5]; -2.03% in [6]. Also, the Percent Effect in assay [7] is 19.6%; in assay [8] it was 11.3%; in assay [9], 7.92%; in assay [10] it was -8.54%; in assay [11] it was -6.16%.

Turning to `Cc1nc(N2CCN(C(=O)C3CC3)CC2)c2c(n1)c(C)nn2C`, the Percent Effect is -1.08% in assay [1]; 6.67% in assay [2]; 0.162% in assay [3]; 0.614% in assay [4]; 3.73% in assay [5]; -4.75% in assay [6]. The Percent Effect in [7] was 10.2%; in assay [8], 18.7%; in assay [9], 6.35%; in assay [10], 12.8%; in [11], -11.8%.

Turning to `Cc1nc(N)cc(C2CN(C(=O)c3ccn(C)n3)CCO2)n1` (stereo not drawn), the Percent Effect in assay [1] was -6.21%; in [2], 17.6%; in [3] it was 0.477%; in [4], 3.12%; in assay [5], 0.198%; in assay [6], -3.94%. In addition, the Percent Effect in assay [7] is 10.4%; in [8], 8.03%; in assay [9], 3.23%; in [10] it was 16.9%; in assay [11], -24.2%.

Consider `CC(C)=CCN(C)C1CCCN(Cc2noc(C)n2)C1` (stereo not drawn), for which the Percent Effect was -2.36% in [1]; 18.9% in assay [2]; 22.7% in assay [3]; -3.99% in assay [4]; -3.06% in assay [5]; 1.29% in assay [6]. For the same molecule, the Percent Effect was 9.7% in [7]; 15.7% in assay [8]; 1.98% in [9]; 13.4% in [10]; -3.38% in assay [11].

As for `CCN(Cc1ccccc1)C(=O)CN1CCCC(Cn2cncn2)C1` (stereo not drawn), the Percent Effect in assay [1] is -8.07%; in assay [2] it was 21.1%; in assay [3] it was -3.72%; in assay [4], 18.3%; in assay [5], 3.64%; in assay [6], 2.16%. The Percent Effect was 8.38% in [7]; -4.88% in assay [8]; -4.43% in assay [9]; 23.5% in [10]; -6.71% in [11].

Regarding `O=C(O)c1ccc(S(=O)(=O)Nc2ccc(Cl)c(F)c2)c(F)c1`, the Percent Effect in [1] is -2.14%; in assay [2] it was -2.7%; in assay [3] it was -7.96%; in [4], 15.3%; in assay [5] it was 1.04%; in assay [6], 1.6%. Besides, the Percent Effect in assay [7] was -1.08%; in assay [8], 8.28%; in [9], -13.3%; in assay [10], -18.5%; in [11], -4.26%.
